Each structure is given as a SMILES string. “And” between values parts separate entries of the source, which are not always exact repeats. Equal entries are not always repeated. Among all 16,000 compounds or so, about 5,100 (32%) were called active. Inconclusive results (about 25%) are left out. Some of the results follow. Unmarked numbers belong to inactive results. Calls come from the whole dose curve; as a rule, active = well fitted curve in the direction sought with a large enough effect; inconclusive = small, poorly fitted or top-dose-only effect, or effect the other way; inactive = no such curve, though single readings can be large or run the other way.
% is set by controls: 0 for no effect and ±100 for the full control effect.

Cytochrome P450 3A4 (Homo sapiens), sequence (P08684 whole entry, looked up): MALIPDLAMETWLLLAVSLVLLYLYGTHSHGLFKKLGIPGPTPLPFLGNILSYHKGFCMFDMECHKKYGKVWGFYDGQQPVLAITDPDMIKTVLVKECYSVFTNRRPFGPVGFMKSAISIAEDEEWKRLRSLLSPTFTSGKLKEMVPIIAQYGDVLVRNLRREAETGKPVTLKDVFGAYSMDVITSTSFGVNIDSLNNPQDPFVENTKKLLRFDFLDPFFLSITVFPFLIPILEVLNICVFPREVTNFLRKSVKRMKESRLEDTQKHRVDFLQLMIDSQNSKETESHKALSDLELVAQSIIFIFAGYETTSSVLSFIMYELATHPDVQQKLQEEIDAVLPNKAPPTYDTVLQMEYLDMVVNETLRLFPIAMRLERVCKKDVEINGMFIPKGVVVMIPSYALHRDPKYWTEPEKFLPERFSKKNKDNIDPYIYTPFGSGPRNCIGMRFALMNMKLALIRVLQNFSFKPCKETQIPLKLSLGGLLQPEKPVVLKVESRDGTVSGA

The assay has as its target Cytochrome P450 3A4 (Homo sapiens) (UniProt P08684). The assay can be described thus: Cytochrome panel assay with activity outcomes. As to conditions: recombinant CYP, pro-luciferin dealkylation, luminescence, p450-cyp3a4; series mostly up to 57.1 µM; activity, negative = inhibition: at the top concentration.
On to `CC1(C)C2([N+](=O)[O-])CN3CC1([N+](=O)[O-])CN(C2)C31CCCC1`, for which the “activity, negative = inhibition” value was 4.06%.

`COc1cccc(-c2cc(C(=O)N/N=C/c3ccc(OC)c(COC(C)=O)c3)c3ccccc3n2)c1`: the AC50 is 1.78 µM (active). In the case of `Nc1cc(=O)nc(SCC(=O)Nc2cccc3ccccc23)n1CCc1ccccc1`, the AC50 is 0.126 µM (active).

`O=C(c1ccc(Cl)cc1)N1CCCC(c2ccccc2)=N1`: the activity, negative = inhibition was 13% [at 2.29 µM].

As a reminder, the AC50 is the midpoint of the concentration-response curve, whichever way the signal moves.

`CN(Cc1ccco1)c1cc(-c2ccoc2)ncn1`: the “activity, negative = inhibition” value was 5.33%.

Turning to `Cc1c(NC(=O)Cn2ccc([N+](=O)[O-])n2)c(=O)n(-c2ccccc2)n1C`, the “activity, negative = inhibition” value is 8.95%.

On to `CC(=O)NC(NC(C)=O)c1ccc(Br)cc1`, for which the “activity, negative = inhibition” value was 8.11%.

For `C[C@@H](C(=O)Nc1ccc2ccccc2c1)[C@@H]1C[C@@]1(C)[C@@H](NC(=O)c1ccncc1Cl)c1ccccc1`, the AC50 was 10 µM (active).

As to `COCCn1c(=O)c(C)nc2cnc(N(C)C)nc21`, the “activity, negative = inhibition” value is -16.6%.

Consider `COc1ccc2nc3cc(Cl)ccc3c(Nc3ccc(O)c(CN4CCN(C)CC4)c3)c2c1`, for which the activity, negative = inhibition was 2.77% [at 11.4 µM].

As for `COc1ccc(-c2noc(C3CCCN(C(=O)c4ccccc4OC)C3)n2)cc1OC` (stereo not drawn), the AC50 is 5.01 µM (active).

As for `C/C(=N\Nc1nnc(C)c(=O)[nH]1)C(=O)O`, the “activity, negative = inhibition” value was -10%.

With `COc1ccccc1NC(=O)N1CCCC1C(=O)NCc1ccc2c(c1)OCO2` (stereo not drawn), the AC50 was 0.355 µM (active).

As to `Cc1c(C)c(C)c(CC2(C)CSC2)c(CC2(C)CSC2)c1C`, the activity, negative = inhibition was -14.4% [at 11.4 µM].

Take `CSc1nc(NC2CCCC2)c([N+](=O)[O-])c(NC2CCCC2)n1`: the “activity, negative = inhibition” value is -23.7%.

Turning to `Cc1cccc(CNc2nc(-c3cccc(NS(C)(=O)=O)c3)nc3ccccc23)c1`, the AC50 is 5.01 µM (active).

Regarding `COc1ccccc1CNc1ncnc2ccc(-c3cccc(C#N)c3)cc12`, the AC50 is 7.94 µM (active).

As for `CC(=O)NCCNc1ncnc2ccc(-c3ccccc3Cl)cc12`, the AC50 is 15.8 µM (active).

On to `O=C(Nc1cccc(Cl)c1)N1CCN2C(=O)c3ccccc3C12c1ccccc1` (stereo not drawn), for which the activity, negative = inhibition was -22.9% [at 2.29 µM].

As to `CCCCc1c(O)nc(SCCN(C)C)n(-c2ccccc2)c1=O`, the “activity, negative = inhibition” value is -3.84%.

In the case of `O=C(O)[C@@H]1[C@@H](C(=O)Nc2ccccc2)[C@@H]2C=C[C@@H]1O2`, the activity, negative = inhibition is -5.39% [at 11.4 µM].

For `CC(C)(C)N1C(=O)[C@H]2[C@@H]3[C@H](O)[C@H](O)CC(=O)[C@H]3CC[C@H]2C1=O`, the activity, negative = inhibition was -16.1% [at 11.4 µM] and -10.3% [at 11.4 µM].

On to `O=C(CCc1nc2ccccc2c(=O)[nH]1)OCC(=O)N1CCN(S(=O)(=O)c2ccccc2)CC1`, for which the AC50 was 7.94 µM (active).

As for `O=S(=O)(NC1CCN(Cc2ccccc2)CC1)c1cccc2cccnc12`, the AC50 is 15.8 µM (active).

Turning to `CCCn1nc(C(=O)NCC(C)(C)N2CCOCC2)c2ccccc2c1=O`, the AC50 is 7.08 µM (active).

As to `O=C(CSc1nnc(-c2ccccn2)n1Cc1ccco1)Nc1ccc2c(c1)OCO2`, the AC50 is 0.891 µM (active).

On to `NC(N)=N/N=C\c1ccc(O)c(C(=O)O)c1`, for which the activity, negative = inhibition was -5.15% [at 11.4 µM].

Turning to `Cc1cc(C)c(NC(=O)CS(=O)CC(=O)NCCCc2ccccc2)c(C)c1` (stereo not drawn), the AC50 is 3.55 µM (active).

Consider `COC(=O)[C@@]1(Cc2ccc(F)cc2)[C@H]2c3cc(C(=O)N4CCCC4)n(Cc4ccccn4)c3C[C@H]2CN1C(=O)c1ccccc1`, for which the AC50 was 1 µM (active).

On to `COc1ccccc1CNc1ncnc2ccc(-c3cccc(NS(C)(=O)=O)c3)cc12`, for which the AC50 is 3.16 µM (active).

On to `COc1ccc(Cl)cc1N=Nc1ncc[nH]1`, for which the AC50 was 10 µM (active).

Take `CCOC(=O)C(C)Sc1nnc(CNC(=O)c2ccc(OC)cc2)n1C1CCCCC1` (stereo not drawn): the AC50 was 0.891 µM (active).

Consider `COc1ccc(C(=O)n2c(SC)nc3cc4c(cc32)OCCO4)cc1`, for which the “activity, negative = inhibition” value was -12% [at 2.29 µM].

On to `COc1cccc(NC(=O)COC(=O)c2nc3nccc(C)n3n2)c1`, for which the “activity, negative = inhibition” value was -9.81%.

For the compound `O=C(CSc1nnnn1C1CCCC1)Nc1ccc(F)cc1`, the AC50 is 14.1 µM (active).

Take `CCC(C)(C)NC(=O)c1ccc2c(c1)N(CC(=O)OC)C(=O)C(C)(C)O2`: the “activity, negative = inhibition” value was -14.5%.

On to `Cc1cc(C=O)c(C)n1-c1ccc(NC2CCCC2)c([N+](=O)[O-])c1`, for which the AC50 was 4.47 µM (active).

For the compound `COCCn1c(=O)c(C)nc2cnc(Oc3ccc(OC)cc3)nc21`, the AC50 was 15.8 µM (active).

Turning to `COCCNC(=O)c1cc(-c2cccc(OC)c2)on1`, the “activity, negative = inhibition” value was -4.56%.

In the case of `Cn1c(N)c(N=Nc2ccc(S(N)(=O)=O)cc2)c(=O)n(C)c1=O`, the activity, negative = inhibition was -14.9% [at 11.4 µM].

In the case of `CC(C)CNS(=O)(=O)c1cc(C(=O)N2CC(C)OC(C)C2)c(Cl)cc1Cl` (stereo not drawn), the AC50 is 3.16 µM (active).

`Cc1cc(NC(=O)c2ccco2)ccc1-n1cnnn1`: the AC50 is 8.91 µM (active).

As to `COc1ccc(NC(=O)N2CCC3(CC2)CCN(C(=O)c2cnccn2)CC3)cc1`, the “activity, negative = inhibition” value is 1.33%.

Take `CO[C@@H]1COC(=O)CCC[C@@H](C)[C@H](OC)COC(=O)[C@H](Cc2ccccc2)NC(=O)C/C=C\[C@H]1C`: the AC50 is 3.98 µM (active).

As to `Cc1nc2c(n1C1CCCCC1)C(=O)c1ccccc1C2=O`, the AC50 was 14.1 µM (active).

Consider `N[C@@H](C(=O)O)c1ccc(C(=O)O)c(O)c1`, for which the “activity, negative = inhibition” value is -10.3%.

As to `CCC(=S)/C=C1\Sc2ccccc2N1CCCS(=O)(=O)O`, the “activity, negative = inhibition” value is 19.1%.

`C[C@@H](CC(=O)O)[C@@H](N)C(=O)O`: the “activity, negative = inhibition” value was -18.5%.

The record behind these values is PubChem BioAssay AID1851 (National Center for Advancing Translational Sciences (NCATS), 2009).
